# Screening data deposited in PubChem BioAssay by National Center for Advancing Translational Sciences (NCATS).
# Compounds with a hit are over-represented: about 3.3% of the library has one in this group of screens.
# HBB splicing – alters splicing of the hemoglobin beta chain. HBB splicing reporter cell assay, activation; EGFP reporter with mutant IVS2-654 intron; response scale: normalised to 500 nM splice-correcting PNA. Potency, µM (series often up to 46.1 µM), hits mostly activators. hit rate 0.06% among 65,000. AID 925
#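 Compounds were applied for 2 days to HeLa EGFP-654 cells, 500/well in Optimem with 2% FCS. The reporter's EGFP is disrupted by mis-splicing of beta-globin intron IVS2-654. Readout: summed well GFP fluorescence from 488 nm laser scanning; reference was 500 nM antisense […] 654 PNA.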
# FLuc inh – firefly luciferase inhibition; AID 411; purified firefly luciferase, luminescence, 8 min; Potency, µM (highest dose often 57.1 µM), hits mostly inhibitors; hit rate 2.2% among 72,000; further: nearly all actives have a fitted effect of over 40% in size
# Target sequence (P08659 whole entry, looked up): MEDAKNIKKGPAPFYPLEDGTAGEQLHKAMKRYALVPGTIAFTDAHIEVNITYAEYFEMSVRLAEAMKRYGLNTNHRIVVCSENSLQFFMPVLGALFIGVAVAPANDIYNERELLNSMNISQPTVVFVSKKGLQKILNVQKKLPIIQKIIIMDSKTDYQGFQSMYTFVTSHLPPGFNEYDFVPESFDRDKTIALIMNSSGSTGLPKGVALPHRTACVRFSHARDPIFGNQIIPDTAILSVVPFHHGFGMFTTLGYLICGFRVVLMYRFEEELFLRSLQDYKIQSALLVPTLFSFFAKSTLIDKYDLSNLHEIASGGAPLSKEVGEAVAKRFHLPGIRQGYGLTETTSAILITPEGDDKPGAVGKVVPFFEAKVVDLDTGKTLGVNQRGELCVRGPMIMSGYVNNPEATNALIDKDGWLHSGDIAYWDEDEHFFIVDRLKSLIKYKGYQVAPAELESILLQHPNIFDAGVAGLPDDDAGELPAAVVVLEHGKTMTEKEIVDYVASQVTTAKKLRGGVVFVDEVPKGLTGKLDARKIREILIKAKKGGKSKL
#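 Firefly luciferase (PKLight detection mix) with 10 uM ATP in pH 7.2 imidazole buffer (KCl, MgCl2, Tween 20, BSA). Compounds tested across a concentration series (qHTS). Luminescence read after 8 min at ambient temperature.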
# Bst PK mod – modulators of Bacillus stearothermophilus pyruvate kinase; Potency, µM; hit rate 1.2% among 51,000; purified pyruvate kinase, luminescence ATP production; ribose 5-phosphate activator present at AC10; in the data active means potency below about 11 µM; inconclusive means mostly about 12 µM to 25 µM;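 the screen sought inhibitors and activators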
# UbGFP stabilizer – ubiquitin-GFP accumulation via proteasome inhibition. Ubiquitin-GFP reporter cells, proteasome inhibition, GFP fluorescence; response scale: untreated = 0%, 10 µM MG-132 = 100%. Potency, µM (highest dose often 45.9 µM), usual class: activators. 67,000 tested, under 10 active. AID 526; active means well fitted activation curve with a large enough effect, not every such curve was filed as active; inconclusive means small, poorly fitted or top-dose-only effect, or another doubt; inactive means no such curve, though single readings can be large or run the other way
#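 Reporter cells (U2OS, ubiquitin-G76V-GFP fusion) are plated overnight, then treated 4 hr at 37 °C with compound titrations from 46 uM down to 2.9 nM. Activity is scaled against untreated cells and 10 uM MG-132.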
# GBA mod – human lysosomal glucosylceramidase modulation | P04062 | hit rate 1.1% among 48,000 | purified enzyme, resorufin glucoside fluorescence (screen aimed at inhibitors), 20 min | Potency, µM; in the data active means potency below about 15 µM; inconclusive means mostly about 16 µM to 33 µM;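 further: the screen sought inhibitors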
#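 Compounds titrated against 0.2 nM normal enzyme, 30 uM resorufin beta-D-glucopyranoside substrate, citrate/phosphate buffer with taurocholate and tween-20, pH 5.9. Reaction ran 20 min at room temperature; fluorescence (Ex 548/Em 600) gave AC50.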
# Epigenetic mod – epigenetic GFP locus derepression in mouse cells; mouse C127i GFP locus derepression, cytometry, 30 h; Potency, µM (titrated, usually from 46.1 µM); hit rate 0.09% among 68,000; AID 597
#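 Locus derepression in mouse mammary C127i cells whose integrated CMV-GFP reporter is normally silent; GFP expression after 30 h compound treatment was quantified by counting fluorescent cells.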
# Numbers stand for hits; i = inactive; ? = inconclusive; nt = no result shown; [ ] = another dose, or the depositor's remark. Unless noted, the call rests on the fitted dose curve; in most records, active means well fitted curve in the direction sought with a large enough effect; inconclusive means small, poorly fitted or top-dose-only effect, or another doubt; inactive means no such curve, though single readings can be large; an effect the other way counts as inactive or inconclusive.
SMILES,HBB splicing,FLuc inh,Bst PK mod,UbGFP stabilizer,GBA mod,Epigenetic mod
O=C(CN1CCN(S(=O)(=O)c2cc(Cl)ccc2Cl)CC1)Nc1ccc2c(c1)OCCO2,i,i,4.74,i,?,i
COc1ccccc1-c1ccc2ncnc(NCCNC(C)=O)c2c1,i,i[2.29 µM],nt,i,nt,i[9.22 µM]
Oc1ccccc1Nc1ncnc2c1oc1ccccc12,i[0.369 µM],i,i,i,i,i
COc1ccc(N/C(N)=N/c2nc(CSc3ccc(C)cc3)cc(=O)[nH]2)cc1,i,i,i,i,9.7,i
COc1ccc(N2CCN(C(=O)c3sc4nc(-c5ccc(F)cc5)cn4c3C)CC2)cc1,i,i,nt,i,nt,nt
COc1ccccc1NC(=O)Nc1ccc2c(c1)OCCO2,i,12.6µM,i,i,i,i
O=C(NCCN1C(=O)C2C3C=CC(C3)C2C1=O)Nc1ccc(Br)cc1 (stereo not given),i,15.8µM,nt,i,nt,nt
CCCn1c(-c2ccc(F)cc2)nc2c(N3CCCN(Cc4ccccc4)CC3)nc(C)nc21,i,nt,nt,i,nt,nt
Cc1ccnc(NC(=O)CCC2CCCCC2)c1,i,20µM,nt,i,i,i
CN(C)c1ncc2nc(CCc3ccccc3)c(=O)n(CCC#N)c2n1,i,i[11.4 µM],nt,i,nt,i[9.22 µM]
Cc1cc(C)c(/C=C2/C(=O)Nc3ccccc32)[nH]1,32µM,i,nt,i,nt,i
O=C(NCCN1CCOCC1)c1cc(-c2ccc(Cl)cc2)on1,i,i,nt,i,nt,i
CCCOc1ccc(C2C(C(=O)OC)=C(C)N=C3SCCC(=O)N32)cc1OCC (stereo not given),i,i,i,i,i,i
COc1ccc(CCNC(=O)c2cc3ccccn3n2)c(OC)c1OC,i,i,nt,i,nt,nt
Cc1ccccc1-n1c(C)nnc1SCc1nc2ccccc2s1,i,20µM,nt,i,i,i
O=C(c1cc(-c2ccccc2)nc2ccccc12)N1CCN(c2ccccn2)CC1,i,20µM,nt,i,i,i
O=C(O)[C@H]1CN(CCCP(=O)(O)O)CCN1,i,i,nt,i,nt,i
CCOC(=O)N/N=C1/C[C@@H](O)[C@@H](O)[C@@H]2[C@@H]3C(=O)N(C[C@@H]4CCCO4)C(=O)[C@H]3CC[C@@H]12,i[9.22 µM],i[11.4 µM],nt,nt,nt,nt
CN(C)c1ncc2nc(-c3ccc(F)cc3)c(=O)n(C3CC3)c2n1,i,i[11.4 µM],nt,i,nt,i[9.22 µM]
O=C(C[C@@H](C(=O)O)N1CCOCC1)c1ccccc1,i[9.22 µM],i[11.4 µM],nt,i[9.17 µM],nt,i[9.22 µM]
CC(=O)N(OCc1ccccc1)[C@@H]1c2cc(C#N)ccc2OC(C)(C)[C@H]1O,i,nt,nt,nt,nt,nt
COC(=O)C1(CC(C)C)C=C2C(=C(C)C(=O)C2C)CN1 (stereo not given),i,nt,nt,nt,nt,nt
O=C(COc1ncnc2ccccc12)c1ccc2c(c1)OCCO2,i,12.6µM,nt,i,i,i
Cn1c(-c2ccc(Br)o2)nc2ccccc21,i[0.369 µM],7.9µM,?,nt,i,i
O=C(O)CCc1c2ccc(=O)c(O)c-2oc2c(O)c(O)ccc12,i[9.22 µM],i[11.4 µM],nt,i[9.17 µM],nt,i[9.22 µM]
SMILES,HBB splicing,FLuc inh,Bst PK mod,UbGFP stabilizer,GBA mod,Epigenetic mod
CCc1ccc2[nH]c(=O)c(CN(CCCN3CCOCC3)C(=O)Nc3ccc(Cl)cc3)cc2c1,nt,i,6.62,i,i,i
C=C(C)C(O)/C=C/C=C/c1ccccc1 (stereo not given),i[9.22 µM],nt,nt,nt,nt,nt
OCCN1CCN(c2nc(-c3ccccc3)nc3c2oc2ccccc23)CC1,i,i,6,i,i,i
COc1ccc(COC(=O)N/N=C2/C[C@@H](O)[C@@H](O)[C@@H]3[C@@H]4C(=O)N(C5CCCCC5)C(=O)[C@H]4CC[C@H]23)cc1,i[9.22 µM],i[11.4 µM],nt,nt,nt,nt
COC(C(C)/C=C/CC(=O)OCCCc1ccccc1)C1CCCCC1 (stereo not given),i[9.22 µM],nt,nt,nt,nt,nt
CCCCC(=O)Nc1cc2nn(-c3ccc(OC)cc3)nc2cc1C,nt,i,i,i,i,i
COc1ccc(-c2nc(CS(=O)(=O)CC(=O)NCCc3cc(OC)ccc3OC)c(C)o2)cc1,i,i,i,i,i,i
CCc1ccc(NC(=O)c2cc(C(C)C)on2)cc1,i,12.6µM,i,i,i,i
O=C(CC(=O)c1ccccc1)Nc1ccc2c(c1)OCCO2,i,20µM,nt,i,i,i
O=C(c1cc(-c2ccc(Cl)cc2Cl)on1)N1CCOCC1,i,7.94µM,6.29,i,i,i
CNC(=O)[C@@H](Cc1ccccc1)N(C)C(=O)[C@@H](Cc1ccc2ccccc2c1)N(C)C(=O)/C=C/CC(C)(C)N,i,nt,nt,nt,nt,nt
Cc1cc(C(=O)Nc2ccc3c(c2)OCCO3)c(C)o1,i,15.8µM,i,i,i,i
CC(=O)Nc1ccc(S(=O)(=O)Nc2ccc(NC(=O)c3ccco3)cc2)cc1,i,i,i,i,11,i
c1ccc2c(N3CCCCC3)nc(N3CCCC3)nc2c1,i,i,i,i,i,i
Cc1ccc(-c2nc3ccccc3[nH]2)s1,i,5.01µM,nt,i,nt,i
CC(=O)N(C)c1ccc(NC(=O)c2ccco2)cc1,i,i,?,i,i,i
CCc1ccc(NC(=O)c2cc(CC(C)C)on2)cc1,i,i,nt,i,nt,nt
O=C(Nc1cnc2ccccc2c1)N1CCCCC1,i,10µM,nt,i,nt,i
CCCCN1C(=O)/C(=C2\SC(N3CCCCC3)=NC2=O)c2ccccc21,i,7.94µM,nt,i,nt,i
O=C(Nc1ccc(C(=O)Oc2ccccc2)c(O)c1)c1ccco1,i,25µM,i,i,i,i
CCCn1cnc2cc(NCc3ccccn3)ccc21,i,15.8µM,nt,i,nt,nt
CCCCCSc1nc2c(cnn2-c2ccccc2)c(=O)[nH]1,i,i,i,i,13,i
O=C(Nc1nc(-c2nc3ccccc3s2)cs1)C1CC1,i,5.01µM,nt,i,nt,nt
COC(=O)c1ccc(OCC(=O)c2ccc(O)cc2O)cc1,i[1.84 µM],12.6µM,nt,i,?,i
Cc1ccc2c(c1)cc(CN(Cc1ccco1)S(=O)(=O)c1ccccc1)c1nnnn12,nt,i,i,i,i,i
SMILES,HBB splicing,FLuc inh,Bst PK mod,UbGFP stabilizer,GBA mod,Epigenetic mod
N[C@@H](C(=O)O)[C@H](O)C(=O)O,i,i,nt,i,nt,i
c1ccc2c(c1)oc1c(Nc3ccc(CN4CCOCC4)cc3)ncnc12,i[0.369 µM],16µM,i,i,?,i
N#Cc1cccc(-c2nc(N3CCNCC3)c3ccccc3n2)c1,i,i[2.29 µM],nt,i,nt,i[9.22 µM]
O=C(COc1ccc(F)cc1Br)N1CCc2ccccc21,i,7.9µM,i,i,i,i
O=c1oc(-c2cccs2)nc2sc3c(c12)CCCCC3,i,?,nt,i,nt,i
O=C(NC1=NCCS1)c1cccc(NC(=O)c2ccco2)c1,i,i,nt,i,i,i
Cc1cccc(CNc2ccnc(-c3ccc(N(C)C)cc3)n2)c1,i,i[2.29 µM],nt,i,nt,i[9.22 µM]
O=C(CSc1nc2ccccc2[nH]1)Nc1ccc2c(c1)OCCO2,i,25.1µM,nt,i,i,i
COc1cc(OC)c(/C=C2/C(=O)Nc3ccccc32)c(OC)c1,i,i,nt,i,nt,i
COC(=O)N1CCC[C@@]2(CCN(c3ccccn3)C2)C1,i,i[11.4 µM],nt,i,nt,i[9.22 µM]
CN(C)S(=O)(=O)c1cccc(-c2cn3ccccc3n2)c1,i[0.369 µM],i,nt,nt,i,i
